From PubChem BioAssay (NCATS) come the findings set out here.

The structures appear in SMILES notation. Records with an inconclusive call do not appear. Calls of active or inactive are those of the source. Calls come from the whole dose curve.

Test [1] can be described thus: qHTS drug screen for cell cycle checkpoint inhibitors in PARPi-resistant BRCA-mutant ovarian cancer cell lines. (AID 1963452). To be noted: PEO1/OlaR viability, CellTiter-Glo luminescence, 96 h; for Z-AUC: stronger effect = lower value. In outline:
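PEO1, PEO4 and PEO1/OlaR ovarian cancer cells, 600 per well, exposed 96 h at 37C to a dilution series. Viability read by CellTiter-Glo luminescence, normalized to DMSO and empty wells; activity summarized as Z-AUC.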

Test [2] is described as follows: qHTS for identification of novel therapeutic agents for treatment of microphthalmiaassociated transcription factor (MiT) renal cell carcinoma (RCC) (AID 1963991). To be noted: CellTiter-Glo, 48 h; for Potency: active = Z-AUC below -0.8 in all three lines; for z-score: stronger effect = lower value. A digest of the protocol: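 Curves over 11 concentrations were fitted to CellTiter-Glo luminescence, scaled between empty wells (0%) and DMSO (100%) viability. Cells were UOK109, UOK124 and UOK145 TFE3-fusion RCC lines at 500/well, exposed 48 hours at 37 C.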

Setting [3] is: measured here: PEO1 parental Z-AUC.
The mark [4] stands for this setting: TFE3-RCC UOK109 viability, measured here: UOK109 Z-AUC.
Setting [5] is: TFE3-RCC viability, measured here: UOK124 Z-AUC.
[6] abbreviates: TFE3-RCC viability, measured here: UOK145 Z-AUC.
Potency is the fitted concentration of half-maximal effect.

Consider `O=C(O)C1(Cc2cccc(Nc3nccs3)n2)CCC(Oc2cccc(Cl)c2F)CC1` (stereo not drawn), for which the results for the Z-AUC in test [1], in test [1] (setting [3]) and in test [1] (measured here: PEO4 Z-AUC) were -0.463 (inactive), -1.23 and -1.84, respectively.

In the case of `CC(C)(C)c1cc(NC(=O)Nc2ccc(-c3cn4c(n3)sc3cc(OCCN5CCOCC5)ccc34)cc2)no1`, the Z-AUC was 1.23 (inactive) in test [1], 0.804 in test [1] (setting [3]) and 0.987 in test [1] (measured here: PEO4 Z-AUC).

Turning to `CN1CCN(Cc2ccc(NC(=O)Nc3ccc(Oc4cc(NC(=O)C5CC5)ncn4)cc3)cc2C(F)(F)F)CC1`, the Z-AUC is -1.5 (inactive) in test [1], -2.15 in test [1] (setting [3]) and -1.93 in test [1] (measured here: PEO4 Z-AUC).

For `CC(C)c1cc(-c2n[nH]c(=O)n2-c2ccc3c(ccn3C)c2)c(O)cc1O`, the values for the Z-AUC in test [1], in test [1] (setting [3]) and in test [1] (measured here: PEO4 Z-AUC) were -0.89 (inactive), -1.07 and 0.105, respectively.

Consider `NC1(Cc2ccc(Cl)cc2)CCN(c2ncnc3[nH]ccc23)CC1`, for which the values for the Z-AUC in test [1], in test [1] (setting [3]) and in test [1] (measured here: PEO4 Z-AUC) were -0.805 (inactive), -1.02 and -1.03, respectively.

Regarding `CN1CCC(CNc2ccc3ncc(-c4cccc(OC(F)(F)F)c4)n3n2)CC1`, the Z-AUC in test [1] is -0.465 (inactive); in test [1] (setting [3]) it was -0.0601; in test [1] (measured here: PEO4 Z-AUC), -0.00259.

As for `O=C(O)c1ccc2cc(-c3ccc(O)c(C45CC6CC(CC(C6)C4)C5)c3)ccc2c1`, the Z-AUC in test [1] is -0.815 (inactive); in test [1] (setting [3]), -1.55; in test [1] (measured here: PEO4 Z-AUC) it was -1.16.

On to `COc1ccc(-c2cc3c(C)nc(N)nc3n(C3CCC(OCCO)CC3)c2=O)cn1` (stereo not drawn), for which the Potency in test [1] was 490 nM (active). Also, the Z-AUC in test [1] (setting [3]) was -1.22; in test [1] (measured here: PEO4 Z-AUC), -1.44.

Consider `CC(C)(C)c1cnc(CSc2cnc(NC(=O)C3CCNCC3)s2)o1`, for which the Z-AUC in test [1] is -0.758 (inactive); in test [1] (setting [3]), -1.2; in test [1] (measured here: PEO4 Z-AUC), -0.895.

As for `Cc1nc(Nc2n[nH]c3c2CN(C(=O)N[C@H](CN(C)C)c2ccccc2)C3(C)C)c2sccc2n1`, the figures for the Z-AUC in test [1], in test [1] (setting [3]) and in test [1] (measured here: PEO4 Z-AUC) were -0.766 (inactive), -0.524 and -1.06, respectively.

In the case of `O=C(NCCCNc1nc(Nc2cccc(NC(=O)N3CCCC3)c2)ncc1I)c1cccs1`, the figures for the Z-AUC in test [1], in test [1] (setting [3]) and in test [1] (measured here: PEO4 Z-AUC) were 1.15 (inactive), 1.02 and 0.426, respectively.

On to `COc1cc2c(Oc3ccc(-c4cnc(Nc5ccc(F)cc5)n(C)c4=O)cc3F)ccnc2cc1OCCCN1CCOCC1`, for which the Z-AUC in test [1] was -1.38 (inactive); in test [1] (setting [3]), -0.565; in test [1] (measured here: PEO4 Z-AUC), -0.285.

On to `COCCn1c2c([n+](Cc3cnccn3)c1C)C(=O)c1ccccc1C2=O`, for which the Potency in test [1] was 49 nM (active); in test [2] (TFE3-RCC UOK109 viability) it was 83.3 nM (active). Moreover, the Z-AUC in test [1] (setting [3]) was -3.26; in test [1] (measured here: PEO4 Z-AUC) it was -3.48. The figures for the z-score in test [2] (setting [4]), in test [2] (setting [5]) and in test [2] (setting [6]) were -3.55, -3.42 and -3.23, respectively.

For `COC(=O)Nc1nc2ccc(C(=O)c3ccc(F)cc3)cc2[nH]1`, the Z-AUC is -0.379 (inactive) in test [1], -1.33 in test [1] (setting [3]) and -1.13 in test [1] (measured here: PEO4 Z-AUC). The Potency in test [2] (TFE3-RCC UOK109 viability) is 1870 nM (active). Besides, the z-score in test [2] (setting [4]) is -1.13; in test [2] (setting [5]) it was -1.2; in test [2] (setting [6]), -0.98.

For the compound `Cn1c2ccccc2c2c3c(c4c5ccccc5n(CCC#N)c4c21)CNC3=O`, the Z-AUC in test [1] was -0.442 (inactive); in test [1] (setting [3]), -1.02; in test [1] (measured here: PEO4 Z-AUC), -1.08. The Potency in test [2] (TFE3-RCC UOK109 viability) is 7430 nM (active). Further, the z-score in test [2] (setting [4]) was -0.993; in test [2] (setting [5]), -2.34; in test [2] (setting [6]), -1.2.

Turning to `Nc1ncnc2c1c(-c1cnc3[nH]ccc3c1)nn2C1CCCC1`, the Z-AUC in test [1] is -1.87 (inactive); in test [1] (setting [3]), -2.04; in test [1] (measured here: PEO4 Z-AUC) it was -1.31. The Potency in test [2] (TFE3-RCC UOK109 viability) is 264 nM (active). The z-score is -2.06 in test [2] (setting [4]), -1.51 in test [2] (setting [5]) and -1.32 in test [2] (setting [6]).

Consider `Clc1cccc(-n2nnnc2NCc2ccccc2Oc2ccccn2)c1Cl`, for which the Z-AUC in test [1] is -0.248 (inactive); in test [1] (setting [3]) it was -0.502; in test [1] (measured here: PEO4 Z-AUC), 0.0945. The z-score is -0.1 in test [2] (setting [4]), 0.284 in test [2] (setting [5]) and -0.372 in test [2] (setting [6]).

Turning to `CC[C@@H]1C(=O)N(C)c2cnc(Nc3ccc(C(=O)NC4CCN(C)CC4)cc3OC)nc2N1C1CCCC1`, the Potency in test [1] is 43.6 nM (active); in test [2] (TFE3-RCC UOK109 viability), 4180 nM (active). For the same compound, the figures for the Z-AUC in test [1] (setting [3]) and in test [1] (measured here: PEO4 Z-AUC) were -2.65 and -2.67, respectively. The z-score is -0.898 in test [2] (setting [4]), -2.05 in test [2] (setting [5]) and -1.29 in test [2] (setting [6]).

In the case of `C=C1C(=CC=C2CCC[C@]3(C)[C@@H]([C@H](C)C=C[C@H](C)C(C)C)CC[C@@H]23)C[C@@H](O)C[C@@H]1O`, the values for the Z-AUC in test [1], in test [1] (setting [3]) and in test [1] (measured here: PEO4 Z-AUC) were 0.703 (inactive), 0.5 and 0.821, respectively. In addition, the Potency in test [2] (TFE3-RCC UOK109 viability) is 418 nM (active). The values for the z-score in test [2] (setting [4]), in test [2] (setting [5]) and in test [2] (setting [6]) were -1.36, -0.997 and -1.08, respectively.

`CC(C)c1nn(-c2c(Cl)cccc2Cl)c2nc(Cc3ccc(OCCO)cc3)[nH]c(=O)c12`: the Z-AUC was -1.25 (inactive) in test [1], -2.35 in test [1] (setting [3]) and -1.5 in test [1] (measured here: PEO4 Z-AUC). Moreover, in test [2] (TFE3-RCC UOK109 viability), the Potency was 132 nM (active). The z-score in test [2] (setting [4]) is -2.2; in test [2] (setting [5]) it was -1.63; in test [2] (setting [6]), -2.67.

`CC1COC2(CCN(c3nc(=O)c4cc(C(F)(F)F)cc([N+](=O)[O-])c4s3)CC2)O1` (stereo not drawn): the Z-AUC was 0.328 (inactive) in test [1], 0.189 in test [1] (setting [3]) and 0.861 in test [1] (measured here: PEO4 Z-AUC). Besides, the z-score came to 1.51 in test [2] (setting [4]), 0.131 in test [2] (setting [5]) and 0.808 in test [2] (setting [6]).

For `CCCNC(=O)Nc1ccc(Oc2ncnc3cc(OC)c(OC)cc23)cc1Cl`, the Z-AUC in test [1] was -0.498 (inactive); in test [1] (setting [3]) it was -0.00236; in test [1] (measured here: PEO4 Z-AUC), -0.53. Moreover, the z-score in test [2] (setting [4]) is 0.0793; in test [2] (setting [5]) it was -1.33; in test [2] (setting [6]) it was -0.496.
